Compounds with a hit are over-represented: about 3.5% of the library has one in this group of screens.
DNMT1 inh: human DNMT1 methyltransferase inhibitors, primary screen, biochemical, molecular beacon, fluorescence, HinP1I cleavage, uHTS. DNA (cytosine-5)-methyltransferase 1 (Homo sapiens), P26358. AID 588458, 2011. inhibition (reported as % activation of signal), % at 10 µM. actives 0.83% (n = 360,000); in the data active = inhibition above about 50%
PG9 Ab binder: binders of HIV-1 gp120 antibody PG9, primary screen, biochemical, TR-FRET. AID 624416, 2012. actives 0.43% (n = 360,000). TR-FRET gp120-PG9 antibody binding. inhibition, % at 6.7 µM; in the data active = inhibition above about 8.5%
rCAG binder-1: binders of r(CAG) RNA repeats, primary screen, biochemical, fluorescence; actives 1.3% (n = 370,000); r(CAG) RNA repeat, TO-PRO-1 dye displacement fluorescence; inhibition, % at 3 µM; AID 651821, 2012;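 active = inhibition above the plate cutoff, the mean of all test compounds on that plate plus 3 SD, cut at about 35% in these data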;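 also: higher means more dye released from RNA so lower well fluorescence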
UHRF1 MBD2 ctr: UHRF1 methylated DNA binding inhibitors, primary screen, counter-screen for MBD2 inhibitor project, biochemical, TR-FRET, human UHRF1, single concentration. AID 687016, 2013. actives 0.75% (n = 370,000). inhibition, % at 4.4 µM. UHRF1 binding to methylated oligo. E3 ubiquitin-protein ligase UHRF1 (Homo sapiens), Q96T88; in the data active = inhibition above about 21%;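 also: UHRF1 SRA domain binding a hemimethylated CpG hairpin DNA probe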
MBD2 inh: inhibitors of MBD2 binding to methylated DNA, primary screen, biochemical, TR-FRET, DNA-binding domain, human; AID 686964, 2013; MBD2 binding to methylated oligonucleotide; Methyl-CpG-binding domain protein 2 (Homo sapiens), Q9UBB5; actives 0.31% (n = 370,000); inhibition, % at 4.4 µM; in the data active = inhibition above about 13%
Target sequence (Q9UBB5 whole entry, looked up, the tested form may be a part): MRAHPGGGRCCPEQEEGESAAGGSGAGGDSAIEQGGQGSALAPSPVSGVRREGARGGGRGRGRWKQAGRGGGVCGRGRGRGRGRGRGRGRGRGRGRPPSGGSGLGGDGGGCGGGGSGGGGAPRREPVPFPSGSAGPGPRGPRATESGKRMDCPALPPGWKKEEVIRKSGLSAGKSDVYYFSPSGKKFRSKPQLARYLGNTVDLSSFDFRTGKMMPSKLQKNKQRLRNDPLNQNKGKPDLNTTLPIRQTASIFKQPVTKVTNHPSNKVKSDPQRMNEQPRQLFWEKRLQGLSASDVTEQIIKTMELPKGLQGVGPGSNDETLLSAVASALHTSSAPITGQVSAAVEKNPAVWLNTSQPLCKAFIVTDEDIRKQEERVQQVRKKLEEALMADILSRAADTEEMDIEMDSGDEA
LEDGF integ inh: blockers of LEDGF/p75-dependent integrase strand transfer – biochemical, TR-FRET, high throughput, primary screen. HIV-1 integrase (with human LEDGF/p75). TR-FRET IN-LEDGF/p75 DNA integration, Eu/Cy5. inhibition, % at 3.7 µM. actives 0.64% (n = 370,000). AID 743269, 2014;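 active = inhibition above the screen-wide mean plus 3 SD, cut at about 13% in these data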;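 also: signal is the Cy5 over europium emission ratio at 671 and 618 nm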
rCAG binder conf: small molecules binding CAG repeat RNA – biochemical, fluorescence, confirmation; shares compounds with rCAG binder-1; r(CAG) RNA repeat, TO-PRO-1 dye displacement fluorescence; inhibition, % at 3 µM; actives 70% (n = 4,300);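 active = inhibition above a per-plate cutoff, the mean inhibition of sample wells plus 3 SD, cut at about 35% in these data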;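 also: loss of TO-PRO-1 fluorescence as compound displaces dye from 1x1 AA loop RNA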
dCAG dye counter: displacement of TO-PRO-1 from CAG DNA duplex, counter-screen for rCAG RNA repeat binder project, biochemical, fluorescence, TO-PRO-1 dye, d(CAG) DNA oligo; actives 94% (n = 4,300); AID 652068, 2013; inhibition, % at 3 µM; shares compounds with rCAG binder-1; d(CAG) DNA oligo TO-PRO-1 dye displacement;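 active = inhibition above its plate's cutoff, the mean test-well inhibition plus 3 SD, cut at about 4.8% in these data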;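 also: hits displace the dye from DNA and so lower well fluorescence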
dCAG dye DR: inhibitors of DNA CAG/GTC TO-PRO-1 complex, dose response, counter-screen for rCAG RNA repeat binder project, biochemical, fluorescence, TO-PRO-1 dye | shares compounds with rCAG binder-1 | DNA CAG/GTC duplex TO-PRO-1 dye displacement fluorescence | IC50, µM | actives 20% (n = 250); in the data active = IC50 below about 10 µM
dCAG DNA bind: TO-PRO-1 dye complex inhibitors on d(CAG) DNA, dose response, counter-screen, biochemical, fluorescence, late stage. shares compounds with rCAG binder-1. d(CAG) DNA duplex TO-PRO-1 dye displacement. actives 80% (n = 30). IC50, µM. AID 720649, 2013
rCAG binder-2: molecules binding r(CAG) RNA repeats, late stage dose response, late-stage follow-up, biochemical, fluorescence, dose response, powder samples. IC50, µM. r(CAG) RNA TO-PRO-1 dye displacement. actives 100% (n = 30). shares compounds with rCAG binder-1
Large screens that a line does not name were inactive (follow-up assays come after a bar, where shown). Unless noted, no rule for the calls is given here.

CC(=O)OC1C2CCCC1C(N1CCCC1)CC2 (stereo unspecified)	none
N#CC1=C(N)Oc2c(c(=O)oc3ccccc23)C1c1cccnc1 (stereo unspecified)	none
Cc1cc(C=C2C(=O)N(C)C(=S)N(C)C2=O)c(C)n1C1CCCCC1	none
Cc1ccc2c(c1)C1CN(C)CCC1N2C(=O)CCCN1C(=O)c2cccc3cccc(c23)C1=O (stereo unspecified)	none
O=c1c2ccccc2[nH]c(=S)n1-c1cccc(C(F)(F)F)c1	none
O=c1[nH]c(=S)n(CCC2=CCCCC2)c(O)c1C=NCc1cccnc1	none
Cc1cc(C=C2C(=O)NC(=S)NC2=O)c(C)n1C1CCCC1	rCAG binder-1 35 | rCAG binder conf inactive | dCAG dye counter 9.6
N#CCC[C@@H]1CC[C@]2(CCCN(Cc3ccccn3)C2)O1	none (no result: DNMT1 inh, PG9 Ab binder)
O=C1NC(=O)N(Cc2ccccc2)C(=O)/C1=C\C=C\c1ccco1	rCAG binder-1 55, UHRF1 MBD2 ctr 28 | rCAG binder conf inactive | dCAG dye counter 6.5
Clc1cc(Cl)cc(NC2=NCCS2)c1	none
Cc1ccc(-n2c(=S)[nH]c3ccccc3c2=O)cc1F	rCAG binder-1 36 | rCAG binder conf inactive | dCAG dye counter 8.9
CCN1CCN(c2ccc([N+](=O)[O-])cc2C=C2C(=O)NC(=O)NC2=O)CC1	none
O=C(O)CCC(=O)NCCC1=c2ccccc2=N/C1=C\c1c(O)n(Cc2ccc(F)cc2)c(=S)[nH]c1=O	rCAG binder-1 35 | rCAG binder conf 37 | dCAG dye counter 13
Cc1cc([P+](=O)O)c(C)n1-c1ccc(Br)cc1	none
O=C(N/N=C/c1c(O)n(CCC2=CCCCC2)c(=O)[nH]c1=O)c1ccccc1	rCAG binder-1 46 | rCAG binder conf 40 | dCAG dye counter 11
Cc1ccccc1-n1c(O)c(/C=N/NC(=O)c2ccccc2O)c(=O)[nH]c1=S	rCAG binder-1 56 | rCAG binder conf 35 | dCAG dye counter 9.0
C=C1C(=O)O[C@@H]2C[C@@H](C)[C@@H]3C4OC4C(=O)[C@@]3(C)[C@@H](O)[C@H]12 (stereo partly specified)	none
COc1ccc(C2CC(c3c(O)n(CCc4ccccc4)c(=O)[nH]c3=O)=NN2)cc1OC (stereo unspecified)	rCAG binder-1 42 | rCAG binder conf inactive | dCAG dye counter 8.0
CC(=O)N1CCN(c2ccc([N+](=O)[O-])cc2C=C2C(=O)NC(=O)NC2=O)CC1	rCAG binder-1 36 | rCAG binder conf inactive | dCAG dye counter inactive
COC(=O)C1=C(c2cccc(OCc3ccccc3)c2)C[C@@H]2CC[C@H]1N2C(=O)NCc1cc(C)oc1C(F)(F)F	none
O=C(N/N=C/c1c(O)n(C2CC2)c(=S)[nH]c1=O)c1ccccc1O	rCAG binder-1 38 | rCAG binder conf inactive | dCAG dye counter 6.0
O=C1NC(=O)N(Cc2ccccc2Cl)C(=O)/C1=C/c1cccs1	rCAG binder-1 56 | rCAG binder conf inactive | dCAG dye counter inactive
Cc1cc(/C=C2\C(=O)NC(=O)N(Cc3ccccc3Cl)C2=O)c(C)n1-c1ccc(C(=O)O)cc1	DNMT1 inh 71, rCAG binder-1 39, UHRF1 MBD2 ctr 22 | rCAG binder conf 59 | dCAG dye counter 18
CC(C)c1ccc(C(c2c(O)c3ccccc3oc2=O)c2c(O)c3ccccc3oc2=O)cc1	rCAG binder-1 94 | rCAG binder conf 95 | dCAG dye counter 82
O=C(N/N=C/c1c(O)n(-c2ccccc2)c(=S)[nH]c1=O)c1ccccc1	none
Cc1c(C(c2ccc(F)cc2)c2c(O)c3ccccc3oc2=O)c(=O)n(-c2ccccc2)n1C (stereo unspecified)	none
O=C1CC(=O)N(Cc2ccccc2)C(=S)N1	rCAG binder-1 72 | rCAG binder conf inactive | dCAG dye counter inactive
CN1C(=O)C(=Cc2ccc(Sc3ccccc3)o2)C(=O)N(C)C1=S	rCAG binder-1 54 | rCAG binder conf 58 | dCAG dye counter 21
O=c1oc2ccccc2c(O)c1C(c1ccc([N+](=O)[O-])cc1)c1c(O)c2ccccc2oc1=O	rCAG binder-1 96 | rCAG binder conf 94 | dCAG dye counter 76
O=C(N/N=C/c1c(O)n(CCC2=CCCCC2)c(=S)[nH]c1=O)c1ccccc1	rCAG binder-1 70 | rCAG binder conf 73 | dCAG dye counter 32 | dCAG dye DR inactive | dCAG DNA bind 2.2 | rCAG binder-2 0.99
C/C(=N\NC(=O)c1ccccc1O)c1c(O)n(C2CCCCC2)c(=O)[nH]c1=O	rCAG binder-1 83 | rCAG binder conf 77 | dCAG dye counter 34 | dCAG dye DR 3.1 | dCAG DNA bind 2 | rCAG binder-2 0.82
CC1N=C(c2ccccc2)c2cc(Br)ccc2NC1=O (stereo unspecified)	none
Cn1c(O)c(C=NCCN2CCOCC2)c(=O)[nH]c1=S	none
CCOc1cc(C2C(C#N)=C(N)Oc3c2c(=O)oc2ccccc32)ccc1OC(=O)c1cccs1 (stereo unspecified)	rCAG binder-1 47 | rCAG binder conf inactive | dCAG dye counter 15
CC(=O)N(C)C1=Nc2ccc(Cl)cc2C(c2ccccc2)=[N+]([O-])C1	none

Source: PubChem (several laboratories)
